Experiment [1] can be described thus: qHTS assay to identify small molecule agonists of H2AX (AID 1224845; active = well fitted activation curve with a large enough effect in the signal ratio in the repeat runs, not every such curve was filed as active; the % refers to the signal ratio; note: potency is the fitted concentration of half-maximal effect). Put shortly:
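Wild-type CHO-K1 cells plated overnight, then exposed 3 hr at 37C to compounds at 15 concentrations (0.76% DMSO). Lysed, then HTRF anti-pH2AX(S139)-cryptate/anti-H2AX-d2 detection after 24 hr at room temperature; emissions 665 and 620 nm.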
In general terms: Quantitative high-throughput screening tests each substance at several concentrations.

Experiment [2] is described as follows: qHTS assay to identify small molecule agonists of the hypoxia (HIF-1) signaling pathway (AID 1224846; active = well fitted activation curve with a large enough effect in the signal ratio in the repeat runs, not every such curve was filed as active; the % refers to the signal ratio). An outline of the steps:
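ME-180 HRE-bla reporter cells; compounds in DMSO, 17 h at 37C; read-out beta-lactamase via CCF4-AM FRET.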

Experiment [3] in a line: qHTS RealTime-Glo MT Cell Viability Assay in HepG2 cells - 24 hour (AID 1224867). Note: nearly all actives have a fitted effect of over 50% in size. Put shortly: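 Viability was tracked continuously by NanoLuc luminescence from prosubstrate reduced by living HepG2 cells, at successive time points over 40 h of compound exposure. Cells with reagent were preincubated 5 h at 37 °C before compound addition.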
A short description of experiment [4]: qHTS RealTime-Glo MT Cell Viability Assay in HepG2 cells - 40 hour (AID 1224870). Note: nearly all actives have a fitted effect of over 50% in size. Put shortly:
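HepG2 cells mixed with RealTime-Glo MT reagents (NanoLuc plus cell-permeant prosubstrate) were seeded at 600 cells/well, incubated 5 h at 37 C/5% CO2, then pinned with compounds in DMSO; nonlytic luminescence tracked viability during 40 h treatment.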

Experiment [5] in a line: qHTS assay to identify small molecule agonists of H2AX - cell viability counter screen (AID 1224847; calls by dose curve; note: nearly all actives have a fitted effect of over 30% in size; note: potency is the fitted concentration of half-maximal effect). Put shortly:
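We seed wild-type CHO-K1 cells overnight, treat them for 3 hr at 37C with compounds in 15-concentration series, and quantify remaining viability by CellTiter-Glo luminescence.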

A short description of experiment [6]: qHTS assay to identify small molecule antagonists of the estrogen related receptor (ERR) signaling pathway from Tox21 library (AID 1224848). Note: nearly all actives have a fitted effect of over 50% in size. Note: potency is the fitted concentration of half-maximal effect. Put shortly: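 Tox21 10K compounds in DMSO tested for ERR pathway antagonism in NTP's ERR cell line; 18 h, 37 C exposure; ONE-Glo luminescence.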
Experiment [7] in a line: qHTS assay to identify small molecule agonists of the estrogen related receptor (ERR) signaling pathway from Tox21 library (AID 1224849; calls by dose curve; note: nearly all actives have a fitted effect of over 15% in size). To be noted: ERR reporter cell line, ONE-Glo luciferase, 18 h; at 92.4 µM (top of the series) unless noted. An outline of the steps:
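Luciferase activity in ERR pathway reporter cells served as the agonist readout; exposure lasted 18 h at 37 C, with ONE-Glo detection after 30 min at room temperature.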

Experiment [8] in a line: A CellTox Green Cytotoxicity Assay to monitor cytotoxicity in HEK293 cells - 0 hour (AID 1224869). Note: nearly all actives have a fitted effect of over 50% in size. An outline of the steps: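 Real-time, in one plate: 600 HEK293 cells/well with dead-cell DNA dye, pinned compound after 5 h, 37 C incubation over 40 h; viable cells give no appreciable fluorescence.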
A short description of experiment [9]: qHTS RealTime-Glo MT Cell Viability Assay in HEK293 cells - 32 hour (AID 1224868). Note: nearly all actives have a fitted effect of over 50% in size. Note: potency is the fitted concentration of half-maximal effect. An outline of the steps: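 Viability tracked continuously by luminescence as live cells reduce a prosubstrate for NanoLuc; HEK293 cells preincubated 5 h, compound-treated at 37 C, and read at 0, 8, 16, 24, 32 and 40 h.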
A short description of experiment [10]: qHTS assay to identify small molecule agonists of the hypoxia (HIF-1) signaling pathway - cell viability counter screen (AID 1224844; calls by dose curve; note: nearly all actives have a fitted effect of over 50% in size). An outline of the steps: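 In this counter screen, HRE-bla ME-180 cell viability after 17 hrs of compound exposure at 37C was read by CellTiter-Glo luminescence, multiplexed with the beta-lactamase reporter measurement.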

For 16 molecules, Potency and activity change, positive = activation results are on record in PubChem BioAssay (Tox21).

A number with no mark means an inactive call. Inconclusive results are not listed. Activity calls are given as the source filed them. Unless noted, calls come from the whole dose curve; as a rule, active = well fitted curve in the direction sought with a large enough effect in the repeat runs; inconclusive = weak or mixed curves; inactive = no such curve, though single readings can be large; an effect the other way counts as inactive or inconclusive.
% is set by controls: 0 for no effect and ±100 for the full control effect.

For the molecule `CCCCCCCCCCCCCCCCOS(=O)(=O)O`, the Potency entry in experiment [1], in experiment [2], in experiment [3] and in experiment [4] was “inactive” each time.

Take `CO[C@@H]1[C@H](OC(=O)/C=C/C=C/C=C/C=C/C(=O)O)CC[C@]2(CO2)[C@H]1[C@@]1(C)O[C@@H]1CC=C(C)C`: the Potency entry in experiment [1], in experiment [5], in experiment [6], in experiment [3] and in [4] was “inactive” each time. Moreover, in experiment [7], the activity change, positive = activation was -16%.

Turning to `C=CC(=O)OCCOc1ccccc1`, the Potency entry in experiment [5], in experiment [6], in experiment [3], in experiment [8] and in experiment [4] was “inactive” in each case.

With `CCN(CC)c1ccc(C(=C2C=CC(=[N+](CC)CC)C=C2)c2cc(S(=O)(=O)O)ccc2S(=O)(=O)[O-])cc1`, the Potency result in experiment [2], in [3], in experiment [9], in experiment [8] and in [4] was “inactive” throughout. Besides, the Potency in experiment [5] is 22 µM (active); in experiment [6] it was 11.9 µM (active). In experiment [7], the activity change, positive = activation was -45.9% [at 42.5 µM].

As to `CN(C)CCN(Cc1ccccc1)c1ccccn1`, the Potency result in [1], in experiment [5], in experiment [3], in experiment [9] and in experiment [4] was “inactive” throughout.

Regarding `CC(=O)c1ccc2c(c1)N(CCCN1CCC(CCO)CC1)c1ccccc1S2`, the Potency result in [2], in experiment [5], in experiment [3], in [8] and in [4] was “inactive” throughout. Besides, the Potency in [9] is 21.3 µM (active).

Regarding `CN(C)CCOC(c1ccccc1)c1ccc(Br)cc1` (stereo unspecified), the Potency result in experiment [1], in experiment [2], in experiment [5], in experiment [6], in [3] and in experiment [4] was “inactive” each time. The activity change, positive = activation in experiment [7] is -2.31% [at 42.5 µM].

As to `C[C@H]1C[C@H]2[C@@H]3CCC4=CC(=O)C=C[C@]4(C)[C@@]3(Cl)[C@@H](O)C[C@]2(C)[C@@]1(O)C(=O)CO`, the Potency entry in [1], in experiment [5], in [9], in [8] and in experiment [4] was “inactive” throughout. Also, the Potency in experiment [6] was 26.6 µM (active). Besides, the activity change, positive = activation in experiment [7] was -28.8% [at 42.5 µM].

In the case of `c1ccc(-c2ccccn2)nc1`, the Potency entry in experiment [10], in [5], in [3] and in experiment [4] was “inactive” throughout.

In the case of `Cc1cc(N)c2cc(NC(=O)Nc3ccc4nc(C)cc(N)c4c3)ccc2n1`, the Potency entry in [3], in experiment [9], in experiment [8] and in [4] was “inactive” throughout.

With `O=C(O)c1ccc(-n2nc(-c3ccccc3O)nc2-c2ccccc2O)cc1`, the Potency entry in experiment [10], in experiment [3] and in experiment [4] was “inactive” each time. In addition, the Potency in [6] is 21.1 µM (active).

`C=CC(=O)OCCOCCOC(=O)C=C`: the Potency in experiment [1] is 56.9 µM (active). The Potency result in experiment [6] and in [8] was “inactive” in each case.

For `COc1ccc(S(=O)(=O)N2C(=O)[C@@](c3ccccc3OC)(N3C[C@H](O)C[C@H]3C(=O)N(C)C)c3cc(Cl)ccc32)c(OC)c1`, the Potency entry in experiment [2] is “inactive”. In addition, the Potency in experiment [9] was 49 µM (active).

Consider `O=C(OCCc1ccccc1)c1ccccc1`, for which the Potency entry in experiment [1], in [2], in experiment [3], in experiment [9], in experiment [8] and in experiment [4] was “inactive” throughout.

With `CCCCC(=O)OCC(=O)[C@H]1[C@H](C)C[C@H]2[C@@H]3C[C@H](F)C4=CC(=O)C=C[C@]4(C)[C@@]3(F)[C@@H](O)C[C@@]21C`, the Potency result in experiment [1], in experiment [2], in [5], in experiment [9], in experiment [8] and in experiment [4] was “inactive” in each case.

Consider `C[C@H](CCC(=O)O)[C@H]1CC[C@H]2[C@@H]3CC[C@@H]4C[C@H](O)CC[C@]4(C)[C@H]3C[C@H](O)[C@]12C`, for which the Potency entry in [1], in experiment [3], in experiment [8] and in experiment [4] was “inactive” each time.
